Compounds without any hit were thinned out: in the full panel of roughly 83,000, 20% have a hit.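 96-well plates, one dose, 48 hours. Percent growth reported; active if below 10.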 Values without a mark were called inactive. The source made the active and inactive calls.

The first test relates to HCT-15 colon. As to the kind of experiment: NCI-60 one-dose screen, 48 h (100 = growth as untreated, 0 = no growth, -100 = all killed). Conditions: 10 µM unless noted.
Consider `COC(=O)[C@]12CC[C@@H](C)[C@H](C)[C@@H]1C1=CC[C@@H]3[C@@]4(C)C(C=O)=C[C@@](C)(COC(C)=O)[C@@H]4[C@H](O)C[C@@]3(C)[C@]1(C)CC2`, for which the growth was -62.7% (active).
Turning to `CCc1c2c(nc3ccc(OC(=O)OCc4ccc(B5OC(C)(C)C(C)(C)O5)cc4)cc13)-c1cc3c(c(=O)n1C2)COC(=O)[C@]3(O)CC`, the growth is 9.28% (active).
Turning to `N#Cc1c(N2CCNCC2)nc2sc3cc(Cl)c(Cl)cc3n2c1=N`, the growth was 122%.
`Cc1ccc(/C=C/c2c(C(=O)/C=C/c3ccc(C(F)(F)F)cc3)c(C)nc3ccccc23)cc1`: the growth was -29.6% (active).
On to `COc1ccc2c(c1)[nH]c(=O)c1c3cccnc3cn21`, for which the growth is 13.7%.
In the case of `COc1ccc2c(c1)C(=O)/C(=C/c1cccc(OCC(=O)Nc3nc(C)c(C)s3)c1)O2`, the growth was 12.3%.
For the molecule `COc1cccc(-c2nn(-c3ccccc3)cc2-c2ccnc(NCCNC(=O)c3ccccc3)c2)c1`, the growth was 50.5%.
In the case of `COC(=O)/C=C1\S/C(=N\NS(=O)(=O)c2ccc(C)cc2)N(c2ccccc2)C1=O`, the growth was 98.7%.
In the case of `Cc1ccc(-c2cc3c(cc2O)C2CCCCC2(N2CCOCC2)O3)cc1` (stereo unspecified), the growth is 101%.
With `CCOc1ccccc1-c1cc(-c2cccs2)c(C#N)c(=O)[nH]1`, the growth is 56.8%.
Take `N#Cc1nc(C#N)c(Sc2ccccc2)c(Sc2ccccc2)c1Sc1ccccc1`: the growth was -53.7% (active).
On to `CCN1CCN(c2cc(C)nc(NCc3cc(Nc4ccnc5cc(Cl)ccc45)ccc3F)n2)CC1`, for which the growth is 15.9%.
Consider `Cn1ccc2c(c1=O)C(=O)c1nccc3c1c-2nc1ccccc13`, for which the growth is -61.4% (active).
Take `COC1=CC(=O)C[C@@H](C)[C@]12Oc1c(Cl)c(OC)cc(OC)c1C2=O`: the growth is 76.9%.
With `O=C1CCc2c(sc3[nH]c(=S)n(-c4ccc(OC(F)(F)F)cc4)c(=O)c23)C1`, the growth is 40.4%.
The same measure, in the same setting: to `COc1cc(C(=O)/C=C/c2c(-c3ccc(F)cc3)nc3sc(C)cn23)cc(OC)c1OC` belongs 35.5%; to `Cc1nn(-c2ccccc2)c(Oc2ccc(Cl)cc2)c1/C=N\N=c1/sc2ccccc2n1C`, 77.4%.
Consider `COC(=O)c1ccc(C2Nc3ccc(S(=O)(=O)Nc4ccc(C)c(C)c4)cc3C3OCCC23)cc1` (stereo unspecified), for which the growth is 71.2%.
On to `CCCCCCCCn1ccc2cc(NC(=O)Cn3cc(CN4CCCC4)nn3)ccc21`, for which the growth is -45.6% (active).
On to `O=S(=O)(Nc1cccc(Cl)c1)c1ccc(-c2cnc(C3CC3)o2)cc1`, for which the growth was 23.9%.
As to `COc1ccc(-c2nc(SC(C)C)nc(NNC(N)=S)c2C#N)cc1`, the growth was 23.6%.
Consider `Cc1cc(NCc2cc(Nc3ccnc4cc(Cl)ccc34)ccc2F)nc(N2CCN(C)CC2)n1`, for which the growth was -42.9% (active).
With `Cc1ccc2nc(C)c(-c3nnc(SCc4ccc(C#N)cc4)o3)n2c1`, the growth is 79.6%.
Same read-out and setting: with `CCN1C(=O)N(CC)C2Nn3c(s/c(=C\c4ccc(Cl)cc4Cl)c3=O)=NC21` (stereo unspecified) the figure was 22.4%; with `C[n+]1cc2cc(C(N)=O)[nH]c3c(=N)c(Cl)c(N)c1c23`, 42.1%; with `CCc1ccccc1-n1c(-c2ccc(Cl)cc2)cc(-c2ccc(Cl)cc2)c(C#N)c1=O`, 84.3%.
`Cc1ccc2nc(NC(=O)CSc3nc(-c4ccccc4)c(C#N)c(=O)n3Cc3ccccc3)sc2c1`: the growth is 96.6%.
Consider `COc1ccc(C2=Nc3c(N)ncnc3NC(c3ccc4c(c3)OCO4)C2)cc1` (stereo unspecified), for which the growth is 94.8%.
Turning to `Clc1ccc(-c2c3ccc(=[N+]4CCCCC4)cc-3oc3cc(N4CCCCC4)ccc23)cc1`, the growth was -77.1% (active).
In the case of `CCCCN(CCCC)CC(C)(C)C(O)c1ccc(OC)c2ccccc12` (stereo unspecified), the growth is 59.1%.
Consider `C(=N\Nc1ncc(-c2cc3cc4c(cc3o2)OCO4)s1)/c1ccco1`, for which the growth is 18.4%.
Take `O=C(c1ccccc1)c1c(/C=C/c2ccccc2)nc2ccccc2c1/C=C/c1ccc(Br)cc1`: the growth is 108%.
On the same count and under the same terms, to `Cc1cc(NCc2cc(Nc3ccnc4cc(Cl)ccc34)ccc2F)nc(N2CCN(c3ccccc3)CC2)n1` belongs 15.6%; to `O=[N+]([O-])c1ccc(N2c3ccncc3Sc3ccncc32)cc1`, 96.5%.
Regarding `COc1cc(C2CC(=O)Nc3c2c(C)nn3-c2nc3ccccc3[nH]2)c(OC)c(OC)c1OC` (stereo unspecified), the growth was 33%.
With `Cc1c2c(c(C)c3c1oc1cc(O)ccc13)C(=O)N(CCN1CCCCC1)C2=O`, the growth was 95.4%.
On the same count and under the same terms, with `COCN1CCC2N(COC)CCC3N(COC)CCC1N23` (stereo unspecified) the figure was 104%; with `Cc1cc(C)c(-c2c(C)cc(C)cc2CBr)c(CBr)c1`, 80.6%.

Another test concerns HT29 colon. The description is as above. Conditions: 10 µM unless noted.
For `COC(=O)[C@]12CC[C@@H](C)[C@H](C)[C@@H]1C1=CC[C@@H]3[C@@]4(C)C(C=O)=C[C@@](C)(COC(C)=O)[C@@H]4[C@H](O)C[C@@]3(C)[C@]1(C)CC2`, the growth was -52.8% (active).
Turning to `CCc1c2c(nc3ccc(OC(=O)OCc4ccc(B5OC(C)(C)C(C)(C)O5)cc4)cc13)-c1cc3c(c(=O)n1C2)COC(=O)[C@]3(O)CC`, the growth was 24.8%.
Consider `N#Cc1c(N2CCNCC2)nc2sc3cc(Cl)c(Cl)cc3n2c1=N`, for which the growth was 98.7%.
Regarding `Cc1ccc(/C=C/c2c(C(=O)/C=C/c3ccc(C(F)(F)F)cc3)c(C)nc3ccccc23)cc1`, the growth is 5.36% (active).
As to `COc1ccc2c(c1)[nH]c(=O)c1c3cccnc3cn21`, the growth is 8.6% (active).
Still for that read-out and setting: to `COc1ccc2c(c1)C(=O)/C(=C/c1cccc(OCC(=O)Nc3nc(C)c(C)s3)c1)O2` belongs -82.2% (active).
As for `COc1cccc(-c2nn(-c3ccccc3)cc2-c2ccnc(NCCNC(=O)c3ccccc3)c2)c1`, the growth is 15.9%.
For the molecule `COC(=O)/C=C1\S/C(=N\NS(=O)(=O)c2ccc(C)cc2)N(c2ccccc2)C1=O`, the growth is 117%.
As to `Cc1ccc(-c2cc3c(cc2O)C2CCCCC2(N2CCOCC2)O3)cc1` (stereo unspecified), the growth was 105%.
Same read-out and setting: to `CCOc1ccccc1-c1cc(-c2cccs2)c(C#N)c(=O)[nH]1` belongs 120%.
Same read-out and setting: with `N#Cc1nc(C#N)c(Sc2ccccc2)c(Sc2ccccc2)c1Sc1ccccc1` the figure was -67.2% (active).
Regarding `CCN1CCN(c2cc(C)nc(NCc3cc(Nc4ccnc5cc(Cl)ccc45)ccc3F)n2)CC1`, the growth was -5.84% (active).
Regarding `Cn1ccc2c(c1=O)C(=O)c1nccc3c1c-2nc1ccccc13`, the growth is -76.7% (active).
Consider `COC1=CC(=O)C[C@@H](C)[C@]12Oc1c(Cl)c(OC)cc(OC)c1C2=O`, for which the growth was 104%.
With `O=C1CCc2c(sc3[nH]c(=S)n(-c4ccc(OC(F)(F)F)cc4)c(=O)c23)C1`, the growth was 104%.
On to `COc1cc(C(=O)/C=C/c2c(-c3ccc(F)cc3)nc3sc(C)cn23)cc(OC)c1OC`, for which the growth is 41.5%.
For `Cc1nn(-c2ccccc2)c(Oc2ccc(Cl)cc2)c1/C=N\N=c1/sc2ccccc2n1C`, the growth is 84.8%.
With `COC(=O)c1ccc(C2Nc3ccc(S(=O)(=O)Nc4ccc(C)c(C)c4)cc3C3OCCC23)cc1` (stereo unspecified), the growth is 83.7%.
On the same count and under the same terms, with `CCCCCCCCn1ccc2cc(NC(=O)Cn3cc(CN4CCCC4)nn3)ccc21` the figure was -57.8% (active); with `O=S(=O)(Nc1cccc(Cl)c1)c1ccc(-c2cnc(C3CC3)o2)cc1`, 3.59% (active).
In the case of `COc1ccc(-c2nc(SC(C)C)nc(NNC(N)=S)c2C#N)cc1`, the growth is 85%.
Consider `Cc1cc(NCc2cc(Nc3ccnc4cc(Cl)ccc34)ccc2F)nc(N2CCN(C)CC2)n1`, for which the growth was -24.5% (active).
`Cc1ccc2nc(C)c(-c3nnc(SCc4ccc(C#N)cc4)o3)n2c1`: the growth is 115%.
For `CCN1C(=O)N(CC)C2Nn3c(s/c(=C\c4ccc(Cl)cc4Cl)c3=O)=NC21` (stereo unspecified), the growth is 79.3%.
On the same count and under the same terms, with `C[n+]1cc2cc(C(N)=O)[nH]c3c(=N)c(Cl)c(N)c1c23` the figure was 35.3%; with `CCc1ccccc1-n1c(-c2ccc(Cl)cc2)cc(-c2ccc(Cl)cc2)c(C#N)c1=O`, 84.4%.
As for `Cc1ccc2nc(NC(=O)CSc3nc(-c4ccccc4)c(C#N)c(=O)n3Cc3ccccc3)sc2c1`, the growth is 105%.
`COc1ccc(C2=Nc3c(N)ncnc3NC(c3ccc4c(c3)OCO4)C2)cc1` (stereo unspecified): the growth is 93.2%.
On to `Clc1ccc(-c2c3ccc(=[N+]4CCCCC4)cc-3oc3cc(N4CCCCC4)ccc23)cc1`, for which the growth is -82.3% (active).
As for `CCCCN(CCCC)CC(C)(C)C(O)c1ccc(OC)c2ccccc12` (stereo unspecified), the growth is 9.09% (active).
Same read-out and setting: to `C(=N\Nc1ncc(-c2cc3cc4c(cc3o2)OCO4)s1)/c1ccco1` belongs 36.9%.
Regarding `O=C(c1ccccc1)c1c(/C=C/c2ccccc2)nc2ccccc2c1/C=C/c1ccc(Br)cc1`, the growth was 102%.
As for `Cc1cc(NCc2cc(Nc3ccnc4cc(Cl)ccc34)ccc2F)nc(N2CCN(c3ccccc3)CC2)n1`, the growth was 13.6%.
The same measure, in the same setting: to `O=[N+]([O-])c1ccc(N2c3ccncc3Sc3ccncc32)cc1` belongs 121%; to `COc1cc(C2CC(=O)Nc3c2c(C)nn3-c2nc3ccccc3[nH]2)c(OC)c(OC)c1OC` (stereo unspecified), 80.7%; to `Cc1c2c(c(C)c3c1oc1cc(O)ccc13)C(=O)N(CCN1CCCCC1)C2=O`, 61.3%.
The same measure, in the same setting: with `COCN1CCC2N(COC)CCC3N(COC)CCC1N23` (stereo unspecified) the figure was 105%; with `Cc1cc(C)c(-c2c(C)cc(C)cc2CBr)c(CBr)c1`, 86.3%.

The values are drawn from PubChem BioAssay (NCI).
